About 110 (3.4%) of roughly 3,200 compounds showed an effect of 50% or more. For the sample, strong results were picked, then their nearest neighbours and some compounds at random.
The compounds below were run on T1, V. cholerae SAD30. Settings: relative growth, OD600, LB; 25 µM; inhibitor.
T1 construct: SAD30
Parameters: species or system S. aureus MSSA476 (TSB) or V. cholerae SAD30 (LB); 384-well bacterial growth screen at 25 uM, OD600 relative to DMSO control

| Structure (SMILES) | % of control remaining |
| --- | --- |
| CCn1nc(C)c(C(=O)CCl)n1 [10-P08, 2-chloro-1-(2-ethyl-5-methyl-2H-1,2,3-triazol-4-yl)ethan-1-one] | 40.2104% |
| Cc1cc(NC(=O)CCl)n(-c2ccccc2)n1 [4-G05, 2-chloro-N-(3-methyl-1-phenyl-1H-pyrazol-5-yl)acetamide] | 102.825% |
| O=C(CCl)NC1CCCc2nc(-c3ccccc3)sc21 (stereo not shown) [7-B04, 2-chloro-N-(2-phenyl-4,5,6,7-tetrahydro-1,3-benzothiazol-7-yl)acetamide] | 86.833% |
| O=C1CCCc2cc(C(=O)CCl)ccc2N1 [10-M20, 7-(2-chloroacetyl)-2,3,4,5-tetrahydro-1H-1-benzazepin-2-one] | 94.6035% |
| O=C1C=CC(=O)N1c1ccccc1F [10-D17, 1-(2-fluorophenyl)-2,5-dihydro-1H-pyrrole-2,5-dione] | 26.1835% |
| CC(C)NC(=O)C(C#N)=Cc1c(Cl)nc2ccccn12 [9-A11, 3-{2-chloroimidazo[1,2-a]pyridin-3-yl}-2-cyano-N-(propan-2-yl)prop-2-enamide] | 91.8423% |
| Cc1ccc(NC(=O)CCl)cc1[N+](=O)[O-] [4-M13, 2-chloro-N-(4-methyl-3-nitrophenyl)acetamide] | 93.6813% |
| Cc1cccc(N2C(=O)C=CC2=O)c1C [10-H05, 1-(2,3-dimethylphenyl)-2,5-dihydro-1H-pyrrole-2,5-dione] | 27.1186% |
| CS(=O)(=O)c1ccc(C(=O)CCl)cc1 [10-I13, 2-chloro-1-(4-methanesulfonylphenyl)ethan-1-one] | 0% |
| C=CC(=O)NC1CS(=O)(=O)C1 [3-P18, N-(1,1-dioxo-1lambda6-thietan-3-yl)prop-2-enamide] | 112.909% |
| O=C(CCl)N1N=C(c2ccc(Cl)cc2)CC1c1ccco1 (stereo not drawn) [5-L04, 2-chloro-1-[3-(4-chlorophenyl)-5-(furan-2-yl)-4,5-dihydro-1H-pyrazol-1-yl]ethan-1-one] | 105.748% |
| C=CC(=O)N[C@H]1CCN(S(=O)(=O)c2ccccc2)C1 [3-P11, N-[(3S)-1-(benzenesulfonyl)pyrrolidin-3-yl]prop-2-enamide] | 106.205% |
| C=CC(=O)N(Cc1ccc(F)cn1)c1cnn(C2CCCC2)c1C [1-D11, N-(1-cyclopentyl-5-methyl-1H-pyrazol-4-yl)-N-[(5-fluoropyridin-2-yl)methyl]prop-2-enamide] | 86.846% |
| O=C(CCl)Nc1ccccc1Sc1ccc(Cl)cc1 [4-O13, 2-chloro-N-{2-[(4-chlorophenyl)sulfanyl]phenyl}acetamide] | 72.9782% |
| CC(NC(=O)CCl)c1cn(-c2ccccc2)nn1 (stereo not drawn) [5-O06, 2-chloro-N-[1-(1-phenyl-1H-1,2,3-triazol-4-yl)ethyl]acetamide] | 103.73% |
| Cc1cccc(-n2c(C)cc(C(=O)CCl)c2C)c1 [10-A22, 2-chloro-1-[2,5-dimethyl-1-(3-methylphenyl)-1H-pyrrol-3-yl]ethan-1-one] | 108.163% |
| Cc1ccc(C(=O)CCl)o1 [10-A09, 2-chloro-1-(5-methylfuran-2-yl)ethan-1-one] | 117.514% |
| CCCCNC(=O)C(C#N)=Cc1ccc2c(c1)OCCO2 [9-G11, N-butyl-2-cyano-3-(2,3-dihydro-1,4-benzodioxin-6-yl)prop-2-enamide] | 85.724% |
| O=C(CCl)Nc1c(Cl)cc(Cl)cc1Cl [5-B16, 2-chloro-N-(2,4,6-trichlorophenyl)acetamide] | 98.3503% |
| Cc1cc(NC(=O)CN(C)C(=O)C(C)Cl)no1 (stereo not drawn) [7-M19, 2-chloro-N-methyl-N-{[(5-methyl-1,2-oxazol-3-yl)carbamoyl]methyl}propanamide] | 81.8107% |

| Structure (SMILES) | % of control remaining |
| --- | --- |
| C=CC(=O)N1CCCCC1c1nc2ccccc2n1C (stereo not drawn) [3-F04, 1-[2-(1-methyl-1H-1,3-benzodiazol-2-yl)piperidin-1-yl]prop-2-en-1-one] | 96.3242% |
| C=CC(=O)N1CCC(C(=O)N[C@H]2CC[C@@H]2O)(c2ccccc2)CC1 (racemic) [3-G08, rac-N-[(1R,2R)-2-hydroxycyclobutyl]-4-phenyl-1-(prop-2-enoyl)piperidine-4-carboxamide] | 93.3248% |
| CC(=O)N1c2ccc(C(=O)CCl)cc2CC1C (stereo not drawn) [10-I20, 1-(1-acetyl-2-methyl-2,3-dihydro-1H-indol-5-yl)-2-chloroethan-1-one] | 84.473% |
| CCOc1ccc(N2C(=O)C=CC2=O)cc1 [10-A14, 1-(4-ethoxyphenyl)-2,5-dihydro-1H-pyrrole-2,5-dione] | 23.3781% |
| C=CC(=O)N1CCC(C(=O)NCc2ccoc2C)CC1 [1-E14, N-[(2-methylfuran-3-yl)methyl]-1-(prop-2-enoyl)piperidine-4-carboxamide] | 89.0882% |
| CCN(CC)S(=O)(=O)c1cccc(NC(=O)CCl)c1 [4-M07, 2-chloro-N-[3-(diethylsulfamoyl)phenyl]acetamide] | 105.931% |
| O=C(CCl)N1CC(Cc2ccc(F)cc2F)C1 [5-G20, 2-chloro-1-{3-[(2,4-difluorophenyl)methyl]azetidin-1-yl}ethan-1-one] | 89.2718% |
| CC(C)c1ccc(CC(=O)CCl)cc1 [10-I17, 1-chloro-3-[4-(propan-2-yl)phenyl]propan-2-one] | 115.644% |
| C=CC(=O)N1CCN(S(=O)(=O)Cc2ccon2)CC1 [1-J07, 1-{4-[(1,2-oxazol-3-yl)methanesulfonyl]piperazin-1-yl}prop-2-en-1-one] | 89.2377% |
| CN(Cc1ccccc1)S(=O)(=O)c1ccc(NC(=O)CCl)cc1 [5-K08, N-{4-[benzyl(methyl)sulfamoyl]phenyl}-2-chloroacetamide] | 97.1735% |
| C=CC(=O)NCCc1nc(-c2ccccc2)nn1C [2-M12, N-[2-(1-methyl-3-phenyl-1H-1,2,4-triazol-5-yl)ethyl]prop-2-enamide] | 85.4096% |
| O=C(CCl)c1cc(Cl)ccc1Cl [10-E16, 2-chloro-1-(2,5-dichlorophenyl)ethan-1-one] | 49.5617% |
| COc1ccc(Cl)cc1CNC(=O)CCl [6-A16, 2-chloro-N-[(5-chloro-2-methoxyphenyl)methyl]acetamide] | 95.2507% |
| N#CC(=Cc1cccc(O)c1)C(=O)Nc1ccc(N2CCOCC2)cc1 [8-I14, 2-cyano-3-(3-hydroxyphenyl)-N-[4-(morpholin-4-yl)phenyl]prop-2-enamide] | 71.0401% |
| CC(Cl)C(=O)Nc1cc(C(F)(F)F)ccc1Cl (stereo not drawn) [4-N15, 2-chloro-N-[2-chloro-5-(trifluoromethyl)phenyl]propanamide] | 99.8922% |
| O=C(CCl)N(Cc1nc(C2CCCCCC2)no1)C1CC1 [7-B16, 2-chloro-N-[(3-cycloheptyl-1,2,4-oxadiazol-5-yl)methyl]-N-cyclopropylacetamide] | 80.2247% |
| CC(Cl)C(=O)NC(=O)Nc1ccccc1 (stereo not shown) [5-I21, 3-(2-chloropropanoyl)-1-phenylurea] | 104.066% |
| O=C(CCl)Nc1ccc(F)c(F)c1F [4-M05, 2-chloro-N-(2,3,4-trifluorophenyl)acetamide] | 104.033% |
| Cc1ccccc1N1C(=O)C=CC1=O [10-J13, 1-(2-methylphenyl)-2,5-dihydro-1H-pyrrole-2,5-dione] | 23.0664% |
| Cc1ccc(NC(=O)C2(CNC(=O)C(C)Cl)CCCC2)cc1C (stereo not shown) [7-J13, 1-[(2-chloropropanamido)methyl]-N-(3,4-dimethylphenyl)cyclopentane-1-carboxamide] | 74.8059% |

| Structure (SMILES) | % of control remaining |
| --- | --- |
| Cc1ccc([N+](=O)[O-])cc1N1C(=O)C=CC1=O [10-O14, 1-(2-methyl-5-nitrophenyl)-2,5-dihydro-1H-pyrrole-2,5-dione] | 26.6511% |
| CC(NC(=O)CCl)C(=O)N1CCS(=O)(=O)CC1 (stereo not shown) [5-K14, 2-chloro-N-[1-(1,1-dioxo-1lambda6-thiomorpholin-4-yl)-1-oxopropan-2-yl]acetamide] | 88.7675% |
| COc1ccc(C(=O)CCl)c(OC)c1 [10-G18, 2-chloro-1-(2,4-dimethoxyphenyl)ethan-1-one] | 111.748% |
| CC(C)CC(=O)Nc1ccc(C(=O)CCl)cc1 [10-N06, N-[4-(2-chloroacetyl)phenyl]-3-methylbutanamide] | 76.8362% |
| O=C(CCl)NCCc1c(F)cccc1F [5-F20, 2-chloro-N-[2-(2,6-difluorophenyl)ethyl]acetamide] | 99.5272% |
| O=C(CCl)c1cn(-c2cccc(C(F)(F)F)c2)nn1 [10-C09, 2-chloro-1-{1-[3-(trifluoromethyl)phenyl]-1H-1,2,3-triazol-4-yl}ethan-1-one] | 24.9367% |
| O=S(=O)(CC=C(Cl)Cl)N1CCSSCC1 [10-P19, 5-(3,3-dichloroprop-2-ene-1-sulfonyl)-1,2,5-dithiazepane] | 92.5774% |
| C=CC(=O)N1CCC(C(=O)Nc2ccccc2NS(C)(=O)=O)CC1 [3-C06, N-(2-methanesulfonamidophenyl)-1-(prop-2-enoyl)piperidine-4-carboxamide] | 107.793% |
| O=C(CCl)Nc1ccccc1F [4-M16, 2-chloro-N-(2-fluorophenyl)acetamide] | 98.3394% |
| O=C(CCl)Cc1ccc(F)cc1 [10-G15, 1-chloro-3-(4-fluorophenyl)propan-2-one] | 95.6945% |
| COc1ccc(C=C(C#N)C(=O)Nc2cccc(C)c2)cc1 [8-M03, 2-cyano-3-(4-methoxyphenyl)-N-(3-methylphenyl)prop-2-enamide] | 85.4521% |
| N#CC(=Cc1cc2c(cc1[N+](=O)[O-])OCO2)C(=O)NC1CCCCC1 [8-F22, 2-cyano-N-cyclohexyl-3-(6-nitro-1,3-dioxaindan-5-yl)prop-2-enamide] | 83.6846% |
| CS(=O)(=O)c1ccc(CNC(=O)CCl)cc1 [6-O12, 2-chloro-N-[(4-methanesulfonylphenyl)methyl]acetamide] | 95.2507% |
| O=C(CCl)Cc1ccc(Cl)cc1Cl [10-A15, 1-chloro-3-(2,4-dichlorophenyl)propan-2-one] | 22.1313% |
| COc1ccccc1CN1C(=O)C=CC1=O [10-P21, 1-[(2-methoxyphenyl)methyl]-2,5-dihydro-1H-pyrrole-2,5-dione] | 42.8599% |
| C=CC(=O)N1CCOCC1c1noc(C)n1 (stereo not shown) [3-O11, 1-[3-(5-methyl-1,2,4-oxadiazol-3-yl)morpholin-4-yl]prop-2-en-1-one] | 103.029% |
| Cc1ccc(CC(=O)CCl)cc1 [10-O13, 1-chloro-3-(4-methylphenyl)propan-2-one] | 100.058% |
| O=C(CCl)Nc1cc(C(F)(F)F)ccc1Cl [4-J04, 2-chloro-N-[2-chloro-5-(trifluoromethyl)phenyl]acetamide] | 111.106% |
